# Assay results reported in PubChem BioAssay (NCATS).
# Inconclusive results are not listed. Values without a mark were called inactive. Active and inactive are the calls of the source. Calls follow the shape of the dose curve; as a rule, active = well fitted inhibition curve with a large enough effect; inconclusive = small, poorly fitted or top-dose-only effect; inactive = flat fitted curve, though single readings scatter.
# Biological target: Glutathione peroxidase 1 (Homo sapiens) (UniProt P07203)
# Assay: Primary qHTS Assay for Inhibitors of Recombinant Selenoprotein Glutathione Peroxidase 1 (GPX1) (AID 1845191)
# Conditions: recombinant GPX1, GR-coupled NADPH fluorescence, 15 min; series mostly up to 48.8 µM; activity, negative = inhibition: at the top concentration
# Outline: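 GR-coupled assay: compounds preincubated 30 min at room temperature with GPX1, then reaction started with CHP; final 10 nM GPX1, 1 mM GSH, 0.5 mM CHP, 0.5 mM NADPH, 100 nM GR, 0.01% BSA, pH 7.5 Tris buffer. NADPH fluorescence (340/450 nm) read at 0 and 15 min.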
# % is scaled to controls: 0 for no effect and ±100 for the full control effect; potency is read from the fitted curve at half-maximal effect.
# Also: nearly all actives have a fitted effect of over 65% in size.
# Sequence of Glutathione peroxidase 1 (Homo sapiens) (P07203 whole entry, looked up): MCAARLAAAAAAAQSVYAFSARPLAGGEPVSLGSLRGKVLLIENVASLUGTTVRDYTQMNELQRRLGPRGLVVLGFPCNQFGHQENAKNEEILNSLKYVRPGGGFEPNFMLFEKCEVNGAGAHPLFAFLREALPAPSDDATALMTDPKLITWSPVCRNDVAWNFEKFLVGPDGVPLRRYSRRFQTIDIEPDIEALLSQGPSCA
SMILES,"activity, negative = inhibition",outcome,Potency
CC(C(=O)O)c1ccc(C2CCCCC2)c2ccccc12 (stereo not drawn),-23.4%,,
CON=C1C[C@]2(C[C@@H]3C[C@@H](C/C=C(\C)C[C@@H](C)/C=C/C=C4\CO[C@@H]5[C@H](O)C(C)=C[C@@H](C(=O)O3)[C@]45O)O2)O[C@H](/C(C)=C/C(C)C)[C@H]1C,-24%,,
C[N+](C)(CCCCCC[N+](C)(C)C1c2ccccc2-c2ccccc21)C1c2ccccc2-c2ccccc21,-10.1%,,
CCCCOC(=O)C(=O)Nc1cccc(-c2nn[nH]n2)c1,3.99%,,
FC(F)(F)c1ccc(CNc2ccc(Cc3c[nH]c4ncc(Cl)cc34)cn2)cn1,-3.72%,,
CCOC(=O)[C@@]1(CCCCCCOc2ccc(Cl)cc2)CO1,,inactive,
CN=C(NC)NCc1ccccc1,,inactive,
CNC[C@@H]1CC[C@@H](N)[C@@H](O[C@H]2[C@H](O)[C@@H](O[C@H]3OC[C@](C)(O)[C@H](NC)[C@H]3O)[C@H](N)C[C@@H]2N)O1,-9.21%,,
CCOc1ccc(N=C(C)Nc2ccc(OCC)cc2)cc1,-19.6%,,
O=P(O)(O)OC(Cn1cncn1)(Cn1cncn1)c1ccc(F)cc1F,,inactive,
CS(=O)(=O)OCCCNCCCOS(C)(=O)=O,-13.6%,,
COC(=O)Nc1cc(Nc2cc(NC3CC3)c3ncc(C#N)n3n2)c(Cl)c(N2CCN(C)CC2)c1,,inactive,
CC(=O)OCC(=O)[C@@]1(O)[C@H](C)C[C@H]2[C@@H]3C[C@H](F)C4=CC(=O)C=C[C@]4(C)[C@H]3[C@@H](O)C[C@@]21C,-11.4%,,
C/C(=C(/CCO)SSCC1CCCO1)N(C=O)Cc1cnc(C)nc1N (stereo not drawn),,inactive,
CC(C)(S)C(=O)N[C@@H](CS)C(=O)O,-13.5%,,
CCN1CCCC1CNC(=O)c1cc(S(=O)(=O)CC)ccc1OC (stereo not drawn),4.22%,,
CN1CC(O)c2cc(N=NC(N)=O)c(O)cc21 (stereo not drawn),3.04%,,
CCCCCCCCCCCCCCCCCC(=O)[O][Al],-27.3% [at 4.49 µM],,
CC#CCC(C)[C@H](O)/C=C/[C@@H]1[C@H]2c3cccc(CCCC(=O)O)c3O[C@H]2C[C@H]1O (stereo partly drawn),,inactive,
CO[C@H]1[C@@H](O)[C@H](N)[C@@H](O[C@H]2O[C@H]([C@H](C)N)CC[C@H]2N)[C@H](O)[C@@H]1N(C)C(=O)CN,-3.56%,,

SMILES,"activity, negative = inhibition",outcome,Potency
O=P(O)(O)OC(CO)CO,,inactive,
CC(CC(c1ccccc1)c1ccccc1)NC(C)(C)C (stereo not drawn),-3.92%,,
O=C(OCCO)c1ccccc1O,,inactive,
OC(CN1CCCCC1)c1cc(-c2ccccc2)on1 (stereo not drawn),,inactive,
CCCCCCCCCCCCCCCC(=O)OCCC1CCN(CCCN2c3ccccc3Sc3ccc(S(=O)(=O)N(C)C)cc32)CC1,-14.5%,,
C[C@H]1C[C@@H]2[C@H]([C@@H](O)C[C@@]3(C)[C@H]2CC[C@]3(O)C(=O)COC(=O)CCC(=O)O)[C@@]2(C)C=CC(=O)C=C12,,inactive,
CN(C(=O)CO)c1c(I)c(C(=O)NCC(O)CO)c(I)c(C(=O)NCC(O)CO)c1I (stereo not drawn),1.84%,,
O=P(O)(O)C(Sc1ccc(Cl)cc1)P(=O)(O)O,3.51% [at 0.4 µM],,
CC1(S(=O)(=O)O)CC(=O)c2ccccc2C1=O (stereo not drawn),,,2020 nM (active)
CCCCC(=O)O,,inactive,
O=P(O)(O)C(O)(Cc1cnc2ccccn12)P(=O)(O)O,-12.2% [at 0.4 µM],,
C=Cc1ccccc1,0.716%,,
O=C(O)c1cc2ccccc2c(Cc2c(O)c(C(=O)O)cc3ccccc23)c1O,-6.39%,,
CN1CCN(C2=Nc3ccccc3Cc3ccccc32)CC1,-25.5%,,
CCOC(=O)[C@H](CCc1ccccc1)N[C@H]1CCCN2CCC[C@@H](C(=O)O)N2C1=O,,,inactive
O=S(=O)(O)Oc1ccc(C(c2ccc(OS(=O)(=O)O)cc2)c2ccccn2)cc1,-11.7%,,
CC(=O)O[C@H]1C[C@@H]2CC[C@@H]3[C@H](CC[C@@]4(C)[C@H]3C[C@H](N3CC[N+](C)(C)CC3)[C@@H]4OC(C)=O)[C@@]2(C)C[C@@H]1N1CC[N+](C)(C)CC1,1.78%,,
COc1cc(C[C@@H]2NCCc3cc(O)c(O)cc32)cc(OC)c1OC,-6.12%,,
CCCCCCCCCCCCCCCCCC(=O)OCCO,,inactive,

# Biological target: Phospholipid hydroperoxide glutathione peroxidase GPX4 (Homo sapiens) (UniProt P36969)
# Assay: Primary qHTS Assay for Inhibitors of Recombinant Selenoprotein Glutathione Peroxidase 4 (GPX4) (AID 1845192)
# Conditions: recombinant GPX4, GR-coupled NADPH fluorescence, 15 min; series mostly up to 50 µM; activity change, negative = inhibition: at the top concentration
# Outline: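 GR-coupled assay: recombinant GPX4 preincubated 30 min with compound at room temperature; final 200 nM GPX4, 1 mM GSH, 0.5 mM cumene hydroperoxide, 0.5 mM NADPH, 100 nM GR, 0.01% BSA, pH 7.5 Tris. NADPH fluorescence (340/450 nm) read at 0 and 15 min.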
# Sequence of Phospholipid hydroperoxide glutathione peroxidase GPX4 (Homo sapiens) (P36969 whole entry, looked up): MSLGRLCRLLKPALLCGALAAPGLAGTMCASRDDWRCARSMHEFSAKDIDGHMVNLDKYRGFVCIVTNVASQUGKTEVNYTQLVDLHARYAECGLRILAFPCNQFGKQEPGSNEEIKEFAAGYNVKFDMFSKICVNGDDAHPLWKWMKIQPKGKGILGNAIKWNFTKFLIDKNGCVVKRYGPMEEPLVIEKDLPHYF
SMILES,Potency,"activity change, negative = inhibition",outcome
CC(C(=O)O)c1ccc(C2CCCCC2)c2ccccc12 (stereo not drawn),15800 nM (active),,
CON=C1C[C@]2(C[C@@H]3C[C@@H](C/C=C(\C)C[C@@H](C)/C=C/C=C4\CO[C@@H]5[C@H](O)C(C)=C[C@@H](C(=O)O3)[C@]45O)O2)O[C@H](/C(C)=C/C(C)C)[C@H]1C,,-29.9%,
C[N+](C)(CCCCCC[N+](C)(C)C1c2ccccc2-c2ccccc21)C1c2ccccc2-c2ccccc21,,-7.2%,
CCCCOC(=O)C(=O)Nc1cccc(-c2nn[nH]n2)c1,,-16.3%,
FC(F)(F)c1ccc(CNc2ccc(Cc3c[nH]c4ncc(Cl)cc34)cn2)cn1,,-0.561%,
CCOC(=O)[C@@]1(CCCCCCOc2ccc(Cl)cc2)CO1,,-1.33%,
CN=C(NC)NCc1ccccc1,,,inactive
CNC[C@@H]1CC[C@@H](N)[C@@H](O[C@H]2[C@H](O)[C@@H](O[C@H]3OC[C@](C)(O)[C@H](NC)[C@H]3O)[C@H](N)C[C@@H]2N)O1,,-19.3%,
CCOc1ccc(N=C(C)Nc2ccc(OCC)cc2)cc1,,-20.2%,
O=P(O)(O)OC(Cn1cncn1)(Cn1cncn1)c1ccc(F)cc1F,,3.18%,
CS(=O)(=O)OCCCNCCCOS(C)(=O)=O,,-15.5%,
COC(=O)Nc1cc(Nc2cc(NC3CC3)c3ncc(C#N)n3n2)c(Cl)c(N2CCN(C)CC2)c1,,-7.24%,
CC(=O)OCC(=O)[C@@]1(O)[C@H](C)C[C@H]2[C@@H]3C[C@H](F)C4=CC(=O)C=C[C@]4(C)[C@H]3[C@@H](O)C[C@@]21C,,-19.6%,
C/C(=C(/CCO)SSCC1CCCO1)N(C=O)Cc1cnc(C)nc1N (stereo not drawn),,,inactive
CC(C)(S)C(=O)N[C@@H](CS)C(=O)O,,-17.7%,
CCN1CCCC1CNC(=O)c1cc(S(=O)(=O)CC)ccc1OC (stereo not drawn),,2.59%,
CN1CC(O)c2cc(N=NC(N)=O)c(O)cc21 (stereo not drawn),,,inactive
CCCCCCCCCCCCCCCCCC(=O)[O][Al],,-12.8% [at 4.52 µM],
CC#CCC(C)[C@H](O)/C=C/[C@@H]1[C@H]2c3cccc(CCCC(=O)O)c3O[C@H]2C[C@H]1O (stereo partly drawn),,-0.433%,
CO[C@H]1[C@@H](O)[C@H](N)[C@@H](O[C@H]2O[C@H]([C@H](C)N)CC[C@H]2N)[C@H](O)[C@@H]1N(C)C(=O)CN,,,inactive

SMILES,Potency,"activity change, negative = inhibition",outcome
O=P(O)(O)OC(CO)CO,,,inactive
CC(CC(c1ccccc1)c1ccccc1)NC(C)(C)C (stereo not drawn),,-1.46%,
O=C(OCCO)c1ccccc1O,,,inactive
OC(CN1CCCCC1)c1cc(-c2ccccc2)on1 (stereo not drawn),,4.31%,
CCCCCCCCCCCCCCCC(=O)OCCC1CCN(CCCN2c3ccccc3Sc3ccc(S(=O)(=O)N(C)C)cc32)CC1,,-18.3%,
C[C@H]1C[C@@H]2[C@H]([C@@H](O)C[C@@]3(C)[C@H]2CC[C@]3(O)C(=O)COC(=O)CCC(=O)O)[C@@]2(C)C=CC(=O)C=C12,,3.7%,
CN(C(=O)CO)c1c(I)c(C(=O)NCC(O)CO)c(I)c(C(=O)NCC(O)CO)c1I (stereo not drawn),,3.32%,
O=P(O)(O)C(Sc1ccc(Cl)cc1)P(=O)(O)O,,,inactive [at 0.409 µM]
CC1(S(=O)(=O)O)CC(=O)c2ccccc2C1=O (stereo not drawn),891 nM (active),,
CCCCC(=O)O,,2.71%,
O=P(O)(O)C(O)(Cc1cnc2ccccn12)P(=O)(O)O,,0.142% [at 0.409 µM],
C=Cc1ccccc1,,-1.17%,
O=C(O)c1cc2ccccc2c(Cc2c(O)c(C(=O)O)cc3ccccc23)c1O,,-20.1%,
CN1CCN(C2=Nc3ccccc3Cc3ccccc32)CC1,,-23.9%,
CCOC(=O)[C@H](CCc1ccccc1)N[C@H]1CCCN2CCC[C@@H](C(=O)O)N2C1=O,,-2.61%,
O=S(=O)(O)Oc1ccc(C(c2ccc(OS(=O)(=O)O)cc2)c2ccccn2)cc1,,-1.03%,
CC(=O)O[C@H]1C[C@@H]2CC[C@@H]3[C@H](CC[C@@]4(C)[C@H]3C[C@H](N3CC[N+](C)(C)CC3)[C@@H]4OC(C)=O)[C@@]2(C)C[C@@H]1N1CC[N+](C)(C)CC1,,4.86%,
COc1cc(C[C@@H]2NCCc3cc(O)c(O)cc32)cc(OC)c1OC,,-8.27%,
CCCCCCCCCCCCCCCCCC(=O)OCCO,,,inactive
